# The other results are listed elsewhere or left out. The source made the active and inactive calls. Cut-off read from the data, not from the text of the source: active = IC50 below about 80 µM; inactive = the rest.
# Test: isolated mitochondria fluorescence counter-assay – biochemical, uHTS hits, counter-screen for MPTP inhibitor project, dose response (AID 651564)
# Conditions: isolated mitochondria counterscreen, fluorescence read-out
row,Structure (SMILES),IC50
1,O=Cc1cn(Cc2ccc(F)cc2Cl)c2ccccc12,22.6 µM (active)
2,COc1ccc(C2NCc3ccc4c(c3-n3cccc32)OCO4)cc1OC (stereo not drawn),> 80 µM (inactive)
3,CC(Cc1ccccc1)NCCC(c1ccccc1)c1ccccc1 (stereo not drawn),18.7 µM (active)

# From PubChem BioAssay AID651564 (Sanford-Burnham Center for Chemical Genomics, 2012)
